PubChem BioAssay (NCI)
The panel holds about 83,000 compounds, 20% with a hit somewhere; the sample as a whole holds those more often.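 Cell lines were cultured in 96-well plates, exposed to a single compound concentration, and assessed for percent growth 48 hours later.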 A number with no mark means an inactive call. Calls of active or inactive are those of the source.

The compounds below were run on RPMI-8226 leukemia (assay: NCI-60 one-dose screen, 48 h (100 = growth as untreated, 0 = no growth, -100 = all killed)). Conditions: 10 µM unless noted.
Description: Growth inhibition of the RPMI-8226 human tumor cell line is measured as a screen for anti-cancer activity. Cells are grown in 96 well plates and exposed to the test compound for 48 hours. Compounds are tested at a single concentration, which is 10^-5 M for most compounds. The reported endpoint is percent growth (GI% or GIPRCNT), where numbers from 0 - 100% represent growth inhibition, and numbers from -100% - 0 represent cell death. For example, a value of 40 represents 60% growth inhibition. A value of 0 means no net growth occurred over the course of the experiment. A value of -40 indicates 40% of cells at the beginning of the experiment died by the end of the experiment. A value of -100 means all cells are dead at the end of the experiment.
NCI-60 Human Tumor Cell Lines Screen was performed using the standard one-dose NCI protocol, which is described in more detail at https://dtp.cancer.gov/discovery_development/nci-60/default.htm.
Compounds with GIPRCNT values below 10 were considered active. Activity score was based on GIPRCNT using the following formula: […]
Score is 0 for GIPRCNT values of 100 or above, 50 for GIPRCNT values of 0, and 100 for GIPRCNT values of -100.

Compound | growth
CN1CCN(Cc2ccc(NC(=O)c3cncc(C#Cc4cnc(N)c5cccnc45)c3)cc2C(F)(F)F)CC1 | 18.5%
CC(=O)C1=C(O)C=C2Oc3c(C(=O)/C=C/c4c(Cl)cccc4Cl)c(O)c(C)c(O)c3[C@]2(C)C1=O | -17.7% (active)
C/C(=C(/c1ccc(O)cc1)c1ccc(Cl)cc1)c1ccccc1 | -45.9% (active)
Cc1[nH]n(-c2ccccc2)c2nc3nncc3c(-c3ccc(Cl)cc3)c12 | 80.6%
CCCCCCCCCCNC(=O)CCl | 82.3%
CC(=O)C1=C(O)C=C2Oc3c(C(=O)/C=C/c4ccccc4)c(O)c(C)c(O)c3[C@]2(C)C1=O | 34.9%
CN(C)c1ccc(/C=C(\C#N)c2nc3ccccc3s2)cc1 | 111%
CCC(=O)Oc1ccc(/C(=C(\C)c2ccccc2)c2ccc(OCCN(CC)CC)cc2)cc1 | 68.2%
C=C1CC[C@@H]2[C@](C)(COC(C)=O)[C@H](OC(C)=O)CC[C@@]2(C)[C@@H]1CC(NCc1ccc(F)cc1)C1=CCOC1=O (stereo not given in full) | 1.27% (active)
Cc1cc(=O)oc2cc(Oc3nc(-c4cccs4)cn4c(-c5cccs5)cnc34)ccc12 | 70.3%
O=S(=O)(Nc1ccc(F)c(Cl)c1)c1ccc(-c2cnc(C3CC3)o2)cc1 | 19.3%
COCCCN=C(N)c1ccc(NC(=O)c2ccc(C(=O)Nc3ccc(C(N)=NCCCOC)cc3)cc2)cc1 | 63.2%
Oc1cc(O)c2c(=S)cc(-c3ccc(Cl)cc3)oc2c1 | -4.71% (active)
Nc1nc(-c2ccc(F)cc2)cc(-c2cnn(-c3ccccc3)n2)n1 | 105%
Nc1ccc(Nc2nccc(-c3ccc4ccccc4c3)n2)cc1 | 29.7%
COc1cccc(-c2nc3sccn3c2-c2ccnc(NCCCNS(=O)(=O)c3ccccc3)c2)c1 | -17.4% (active)
Cc1cc2cc3cc(C)c(N(C)C)cc3[n+](C)c2cc1N(C)C | 4.78% (active)
NS(=O)(=O)N(c1cc(C(F)(F)F)cc(C(F)(F)F)c1)C1CCN(Cc2ccc(F)cc2)CC1 | 28.1%
CSc1nc2sc3c(c2c(=O)n1-c1ccc(C(C)C)cc1)CCC(=O)C3 | -29.9% (active)
OCCNCCNc1c2ccccc2nc2ccccc12 | 90.8%

Compound | growth
Nc1ccc2c(c1)C(=O)NC2=O | 84.1%
COCCOc1ccc(-c2nc3ccc(-c4nc5ccc(N6CCN(C)CC6)cc5[nH]4)cc3[nH]2)cc1 | 28.4%
O=C(COCc1c(-c2ccccc2)no[n+]1[O-])Nc1ccc(C(=O)/C=C/c2ccc3c(c2)OCO3)cc1 | 74.2%
COc1ccc(C2CC(=O)Nc3c2c(C)nn3-c2nc3ccccc3[nH]2)cc1 (stereo not given) | 20.4%
CC/C(=C(\c1ccc(O)cc1)c1ccc(OCCN(C)CCN(C)C(=O)CCCCC(=O)c2c(C)[nH]c(/C=C3\N=C(c4ccc[nH]4)C=C3OC)c2C)cc1)c1ccccc1 | 63.1%
O=c1c2c3c(sc2n2c(CCl)nnc2n1Cc1ccccc1)CCCC3 | -38.8% (active)
Nc1cc2nc3ccccc3sc-2cc1=O | 45.2%
Cc1cc(Nc2nc(N3CCOCC3)nc3ccccc23)n[nH]1 | 82.5%
Cc1ccc(SCN2CCN(c3cccc(Cl)c3)CC2)cc1 | 164%
O=[N+]([O-])c1cccc(C2CC(c3ccccc3)=Nc3ccccc3S2)c1 (stereo not given) | 16.1%
Cl/C(=N\Nc1ccccc1)c1ccccc1 | 104%
O=C(NC(Cc1ccccc1)C(=O)CCl)OCc1ccccc1 (stereo not given) | 9.51% (active)
Brc1cccc(-c2nc(-c3ccc4c(c3)OCCO4)co2)c1 | 58.1% [25 µM]
CCCCOc1ccc(NC(=O)n2nc(NC(C)=O)c3cc(NC(C)=O)ccc32)cc1 | 76.9%
O=C(/C=C\c1cccc([N+](=O)[O-])c1)c1ccccc1 | 0.104% (active)
CCOc1ccc(Nc2nc(-c3c(C)nc4ncccn34)cs2)cc1 | -9.92% (active)
Cc1ccn2c(-c3csc(Nc4cccc(O)c4)n3)c(C)nc2c1 | -4.74% (active)
CSc1[nH]c2ncnc(N)c2c1C#N | 106%
O=C1OC2C(I)C3CC2C1C3c1ccccc1 (stereo not given) | 106%
CCCCNc1ccc2c3c1cccc3c(=O)n1c3ccccc3nc21 | 80.5%
